Hit rate of the full screen: of about 5,500 compounds, about 2,000 (36%) were called active. Another 18% or so got no clear call; they are omitted. This is one part of the list. Unmarked numbers belong to inactive results. Rule as the data show it: active = normalized growth mostly below about 0.91 (no sharp cut-off); inconclusive = no clear call, values can overlap the other calls; inactive = mostly above about 0.92.
Assay: chemical genetic growth profiling, strain panel (AID 1159580);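 also: tested at 20 µM; growth read once vehicle control cultures reached saturation at 30 °C; 1 = growth at the plate median or of vehicle wells; lower values mean less growth of the strain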
Conditions: growth OD

Structure (SMILES): C[C@@H]1CC[C@H]2[C@@H](C)C(O)O[C@@H]3O[C@@]4(C)CC[C@@H]1[C@]32OO4 (some centres not stated)
- normalized growth (S. cerevisiae deletion strains, locus YJR075W, strain HOC1, hits give low values): 0.166 (active)
- normalized growth (S. cerevisiae deletion strains, locus YKL009W, strain mrt4, hits give low values): 0.649 (active)
- normalized growth (S. cerevisiae deletion strains, locus YKL068W, hits give low values): 0.775 (active)
- normalized growth (S. cerevisiae deletion strains, locus YKL085W, strain MDH1 (second series), hits give low values): 0.363 (active)
- normalized growth (S. cerevisiae deletion strains, locus YKL085W, strain MDH1, hits give low values): 0.363 (active)
- normalized growth (S. cerevisiae deletion strains, locus YKL160W, strain elf1, hits give low values): 0.336 (active)
- normalized growth (S. cerevisiae deletion strains, locus YKL190W, strain CNB1, hits give low values): 0.231 (active)
- normalized growth (S. cerevisiae deletion strains, locus YKR001C, strain vps1, hits give low values): 0.587 (active)
- normalized growth (S. cerevisiae deletion strains, locus YKR026C, strain gcn3, hits give low values): 0.407 (active)
- normalized growth (S. cerevisiae deletion strains, locus YKR091W, strain srl3, hits give low values): 0.329 (active)
- normalized growth (S. cerevisiae deletion strains, locus YLL001W, strain dnm1, hits give low values): 0.233 (active)
- normalized growth (S. cerevisiae deletion strains, locus YLL026W, hits give low values): 0.243 (active)
- normalized growth (S. cerevisiae deletion strains, locus YLL041C, strain sdh2, hits give low values): 0.3 (active)
- normalized growth (S. cerevisiae deletion strains, locus YLR027C, strain aat2, hits give low values): 0.261 (active)
- normalized growth (S. cerevisiae deletion strains, locus YLR039C, strain RIC1, hits give low values): 0.33 (active)
- normalized growth (S. cerevisiae deletion strains, locus YLR058C, strain SHM2, hits give low values): 0.403 (active)
- normalized growth (S. cerevisiae deletion strains, locus YLR102C, strain apc9, hits give low values): 0.419 (active)
- normalized growth (S. cerevisiae deletion strains, locus YLR113W, strain HOG1, hits give low values): 0.323 (active)
- normalized growth (S. cerevisiae deletion strains, locus YLR221C, strain rsa3, hits give low values): 0.204 (active)
- normalized growth (S. cerevisiae deletion strains, locus YLR258W, strain gsy2, hits give low values): 0.279 (active)
- normalized growth (S. cerevisiae deletion strains, locus YLR262C, strain YPT6 (second series), hits give low values): 0.322 (active)
- normalized growth (S. cerevisiae deletion strains, locus YLR262C, strain YPT6, hits give low values): 0.486 (active)
- normalized growth (S. cerevisiae deletion strains, locus YLR268W, strain sec22, hits give low values): 0.248 (active)
- normalized growth (S. cerevisiae deletion strains, locus YLR320W, strain mms22, hits give low values): 0.236 (active)
- normalized growth (S. cerevisiae deletion strains, locus YLR330W, strain CHS5, hits give low values): 0.307 (active)
- normalized growth (S. cerevisiae deletion strains, locus YLR342W, strain FKS1 (second series), hits give low values): 0.483 (active)
- normalized growth (S. cerevisiae deletion strains, locus YLR342W, strain FKS1, hits give low values): 0.563 (active)
- normalized growth (S. cerevisiae deletion strains, locus YLR357W, strain rsc2, hits give low values): 0.358 (active)
- normalized growth (S. cerevisiae deletion strains, locus YLR370C, strain arc18, hits give low values): 0.384 (active)
- normalized growth (S. cerevisiae deletion strains, locus YLR371W, strain rom2, hits give low values): 0.528 (active)
- normalized growth (S. cerevisiae deletion strains, locus YLR384C, strain iki3, hits give low values): 0.771 (active)
- normalized growth (S. cerevisiae deletion strains, locus YLR418C, strain cdc73, hits give low values): 0.254 (active)
- normalized growth (S. cerevisiae deletion strains, locus YML016C, strain PPZ1, hits give low values): 0.214 (active)
- normalized growth (S. cerevisiae deletion strains, locus YML032C, strain rad52, hits give low values): 0.367 (active)
- normalized growth (S. cerevisiae deletion strains, locus YML120C, strain ndi1, hits give low values): 0.29 (active)
- normalized growth (S. cerevisiae deletion strains, locus YML124C, strain tub3, hits give low values): 0.421 (active)
- normalized growth (S. cerevisiae deletion strains, locus YMR058W, strain fet3, hits give low values): 0.361 (active)
- normalized growth (S. cerevisiae deletion strains, locus YMR078C, strain ctf18, hits give low values): 0.401 (active)
- normalized growth (S. cerevisiae deletion strains, locus YMR125W, strain sto1, hits give low values): 0.462 (active)
- normalized growth (S. cerevisiae deletion strains, locus YMR129W, hits give low values): 0.266 (active)
- normalized growth (S. cerevisiae deletion strains, locus YMR205C, strain PFK2, hits give low values): 0.366 (active)
- normalized growth (S. cerevisiae deletion strains, locus YMR223W, strain ubp8, hits give low values): 0.31 (active)
- normalized growth (S. cerevisiae deletion strains, locus YMR231W, strain pep5, hits give low values): 0.84 (active)
- normalized growth (S. cerevisiae deletion strains, locus YMR263W, strain SAP30, hits give low values): 0.47 (active)
- normalized growth (S. cerevisiae deletion strains, locus YMR307W, strain GAS1, hits give low values): 0.661
- normalized growth (S. cerevisiae deletion strains, locus YNL067W, strain RPL9B, hits give low values): 0.288 (active)
- normalized growth (S. cerevisiae deletion strains, locus YNL071W, strain lat1, hits give low values): 0.167 (active)
- normalized growth (S. cerevisiae deletion strains, locus YNL128W, strain TEP1, hits give low values): 0.167 (active)
- normalized growth (S. cerevisiae deletion strains, locus YNL153C, strain GIM3, hits give low values): 0.285 (active)
- normalized growth (S. cerevisiae deletion strains, locus YNL183C, strain NPR1, hits give low values): 0.266 (active)
- normalized growth (S. cerevisiae deletion strains, locus YNL209W, strain ssb2, hits give low values): 0.195 (active)
- normalized growth (S. cerevisiae deletion strains, locus YNL233W, strain BNI4, hits give low values): 0.292 (active)
- normalized growth (S. cerevisiae deletion strains, locus YNL248C, strain rpa49, hits give low values): 0.384 (active)
- normalized growth (S. cerevisiae deletion strains, locus YNL250W, strain rad50, hits give low values): 0.508 (active)
- normalized growth (S. cerevisiae deletion strains, locus YNL271C, strain bni1, hits give low values): 0.505 (active)
- normalized growth (S. cerevisiae deletion strains, locus YNL298W, strain CLA4, hits give low values): 0.298 (active)
- normalized growth (S. cerevisiae deletion strains, locus YNL307C, strain MCK1, hits give low values): 0.125 (active)
- normalized growth (S. cerevisiae deletion strains, locus YNL322C, strain KRE1 (second series), hits give low values): 0.493 (active)
- normalized growth (S. cerevisiae deletion strains, locus YNL322C, strain KRE1, hits give low values): 0.349 (active)
- normalized growth (S. cerevisiae deletion strains, locus YNR049C, strain mso1, hits give low values): 0.412 (active)
- normalized growth (S. cerevisiae deletion strains, locus YNR052C, strain pop2, hits give low values): 0.788 (active)
- normalized growth (S. cerevisiae deletion strains, locus YOL006C, strain TOP1, hits give low values): 0.16 (active)
- normalized growth (S. cerevisiae deletion strains, locus YOL012C, strain htz1): 0.255
- normalized growth (S. cerevisiae deletion strains, locus YOL147C, strain pex11, hits give low values): 0.256 (active)
- normalized growth (S. cerevisiae deletion strains, locus YOR001W, strain rrp6, hits give low values): 0.287 (active)
- normalized growth (S. cerevisiae deletion strains, locus YOR061W, strain CKA2, hits give low values): 0.475 (active)
- normalized growth (S. cerevisiae deletion strains, locus YOR069W, strain VPS5, hits give low values): 0.564 (active)
- normalized growth (S. cerevisiae deletion strains, locus YOR070C, strain gyp1, hits give low values): 0.277 (active)
- normalized growth (S. cerevisiae deletion strains, locus YOR080W, strain dia2, hits give low values): 0.431 (active)
- normalized growth (S. cerevisiae deletion strains, locus YOR083W, strain WHI5, hits give low values): 0.3 (active)
- normalized growth (S. cerevisiae deletion strains, locus YOR106W, strain vam3, hits give low values): 0.288 (active)
- normalized growth (S. cerevisiae deletion strains, locus YOR136W, strain idh2, hits give low values): 0.321 (active)
- normalized growth (S. cerevisiae deletion strains, locus YOR144C, strain elg1, hits give low values): 0.449 (active)
- normalized growth (S. cerevisiae deletion strains, locus YOR184W, strain ser1, hits give low values): 0.131 (active)
- normalized growth (S. cerevisiae deletion strains, locus YOR231W, strain MKK1, hits give low values): 0.37 (active)
- normalized growth (S. cerevisiae deletion strains, locus YOR265W, strain rbl2, hits give low values): 0.327 (active)
- normalized growth (S. cerevisiae deletion strains, locus YOR270C, strain vph1, hits give low values): 0.187 (active)
- normalized growth (S. cerevisiae deletion strains, locus YOR290C, strain snf2, hits give low values): 0.302 (active)
- normalized growth (S. cerevisiae deletion strains, locus YOR316C, strain cot1, hits give low values): 0.433 (active)
- normalized growth (S. cerevisiae deletion strains, locus YPL051W, strain arl3, hits give low values): 0.374 (active)
- normalized growth (S. cerevisiae deletion strains, locus YPL055C, strain LGE1, hits give low values): 0.331 (active)
- normalized growth (S. cerevisiae deletion strains, locus YPL078C, strain atp4, hits give low values): 0.248 (active)
- normalized growth (S. cerevisiae deletion strains, locus YPL106C, strain sse1, hits give low values): 0.263 (active)
- normalized growth (S. cerevisiae deletion strains, locus YPL240C, strain hsp82, hits give low values): 0.313 (active)
- normalized growth (S. cerevisiae deletion strains, locus YPL241C, strain CIN2, hits give low values): 0.323 (active)
- normalized growth (S. cerevisiae deletion strains, locus YPL256C, strain CLN2, hits give low values): 0.419 (active)
- normalized growth (S. cerevisiae deletion strains, locus YPR119W, strain clb2, hits give low values): 0.424 (active)
- normalized growth (S. cerevisiae deletion strains, locus YPR141C, strain kar3, hits give low values): 0.494 (active)
- normalized growth (S. cerevisiae deletion strains, locus YPR163C, strain tif3, hits give low values): 0.314 (active)
- normalized growth (S. cerevisiae deletion strains, locus YPR167C, strain met16, hits give low values): 0.386 (active)
- normalized growth (S. cerevisiae deletion strains, strain wtn01, hits give low values): 0.249 (active)
- normalized growth (S. cerevisiae strains, strain wild type, hits give low values): 0.27 (active)

From PubChem BioAssay AID1159580 (chemical genetic matrix, 2015)
